93 molecules from PubChem BioAssay AID1893 (NMMLSC, 2009) can be followed below.

Out of some 5,900 compounds screened, about 120 (2%) were called active. Not all results are given here. Values without a mark were called inactive. Rule as the data show it: active = percent response mostly above about 71% (no sharp cut-off); inactive = mostly below about 38%.

The assay deals with MEKK2 (MAP3K2) mutant PB1 domain binding MEK5, human. In words: mutant MEKK2 PB1-MEK5 binding signal retest – biochemical, single concentration, multiplex bead flow cytometry, confirmation (AID 1893).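 Also: higher means compound restores mutant binding toward wildtype level.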 The following applies: Alexa488-MEK5 binding to MEKK2 mutant, at 10 µM, active compounds read high. A general note: Flow cytometry measures light scatter and fluorescence of single cells or particles in a stream.
Turning to `O=C(CSc1ccc(-c2ccc(F)cc2)nn1)Nc1ccc2c(c1)OCCO2`, the percent response was 4%.
The result for `N=C1/C(=C/c2cccn2-c2cccc([N+](=O)[O-])c2)C(=O)N=C2SC=CN12` reads -6%.
Consider `Cc1ccc(S(=O)(=O)/N=S(\C)C(C)C)cc1` (stereo not drawn), for which the percent response is -3%.
Consider `O=C(c1ccco1)N1CCN(c2cccc(Cl)c2)CC1`, for which the percent response is 0%.
Next, `CSCC[C@H](NC(=O)CCCn1nnc2ccccc2c1=O)C(=O)O`: 1%.
The result for `CCOC(=O)c1sc2nc(C)nc(SCC(N)=O)c2c1C` reads 5%.
Next, `Cc1nc2cc(S(=O)(=O)C(F)(F)F)ccc2s1`: -1%.
With `Cn1c(C(=O)NCCCN2CCCCC2)cc2sccc21`, the percent response is 10%.
Next, `O=C(OCc1cc(Cl)ccc1OC(F)F)c1cccnc1`: -8%; `COc1cccc(CNCCc2c[nH]c3ccccc23)c1OCc1ccccc1F`: 9%.
Next, `CCOC(=O)CN(C)S(=O)(=O)c1ccc(-c2cc(C(=O)OC)sc2C(F)(F)F)cc1`: -3%; `O=C(c1ccc(Br)o1)N(c1ccccn1)C1CCCCC1`: 3%; `C=CCN(CC=C)S(=O)(=O)c1ccc(C(=O)Nc2sc3c(c2C(N)=O)CCCCC3)cc1`: 1%.
Next, `c1ccc2c(c1)C(=NC1CCCCC1)NC2=NC1CCCCC1`: 18%.
Take `Cc1c(-c2ccccc2)cn2c1-c1ccc(C)n1CC2`: the percent response is 0%.
The result for `CCCN(CCC)c1nc2c(C)cccn2c(=O)c1/C=C1/SC(=S)N(Cc2ccco2)C1=O` reads -17%; that for `O=C(O)c1cccnc1NC1CCCC1`, 13%; that for `CCCc1nnc(SCC(=O)N2C(C)CCCC2C)n1CC` (stereo not drawn), 10%.
The result for `C/C=C/c1ccc(OCCCCN2CCC(C)CC2)c(OC)c1` reads 4%; that for `CNC(C)C#Cc1ccc2sc3cc(OC)c(OC)cc3c(=O)c2c1` (stereo not drawn), 16%.
Next, `Cc1cc(C(=O)OCC(=O)N2c3ccccc3NC(=O)C2(C)C)c(C)n1-c1ccccc1`: 1%; `Cc1ccc(NC(=O)COc2ccc(-n3ccnc3)cc2)cc1Cl`: 21%.
Regarding `Cc1ccc(C(=O)NC(=S)Nc2ccc3[nH]c(=O)[nH]c3c2)cc1C`, the percent response was 4%.
Next, `O=C1Nc2ccc(Br)cc2/C1=N/N=C/C1=C(N2CCOCC2)C(=C\c2ccccc2)/CC1`: -20%; `C#CCOCCOCCOCCNc1nc(N2CCN(C(=O)[C@H](CCCCN)n3cc([C@@H](N)C(C)CC)nn3)CC2)nc(N2CCN(C(=O)[C@H](Cc3ccc(O)cc3)n3cc([C@@H](N)C(C)CC)nn3)CC2)n1` (stereo partly drawn): 52%.
Next, `COc1ccc(S(=O)(=O)Nc2ccc3oc(C)c(C(C)=O)c3c2)cc1`: -3%; `O=C(Cc1cccs1)N/N=C/c1ccc(OCc2ccccc2)cc1`: 3%.
Next, `N#C/C(=C\C1=C(N2CCOCC2)C(=C\c2ccccc2)/CC1)C(=O)Nc1ccccc1F`: -38%.
For the molecule `Cc1cc(C)nc(-n2ncc3c2CC(c2ccc(C(C)C)cc2)CC3=O)n1` (stereo not drawn), the percent response was 0%.
The result for `Cc1ccc(Nc2nc(CSc3nnc(-c4ccncc4)n3-c3ccccc3C)cs2)cc1` reads 1%; that for `COc1ccc(N2CCN(Cc3nnc(-c4ccccc4)o3)CC2)cc1`, -5%; that for `Cc1nc(N=C(N)N)nc2c(C)cccc12`, 10%.
Consider `Cn1c(=NC(=O)CSCC(=O)N2CCOCC2)sc2ccccc21`, for which the percent response is -15%.
With `Cc1cc(C)c(NC(=O)C[N+](C)(C)CC(O)COc2cccc3ccccc23)c(C)c1` (stereo not drawn), the percent response is 35%.
`CCCCn1c(SCC(=O)NCCc2ccc(OC)c(OC)c2)nc2c1c(=O)n(C)c(=O)n2C`: the percent response is 0%.
`CCOc1cc(C(=O)OCC(=O)Nc2cccc(C)c2)ccc1OCC(=O)N1CCOCC1`: the percent response is 0%.
Next, `COc1ccccc1N1CCN(CCCCOc2ccc(F)cc2)CC1`: 0%; `Cc1ccc(S(=O)(=O)NC(=O)N2CCCC(C)(C)C2)cc1`: -1%.
Consider `O=C(O)c1cc(Cl)c(Cl)cc1C(=O)Nc1cccc2ncccc12`, for which the percent response was -2%.
The result for `COc1ccc(-c2[nH]ncc2CN(C)Cc2c(C)n[nH]c2C)c(OC)c1` reads 11%; that for `CCN1CCN(c2nc(Nc3cc(OC)ccc3OC)nc(Nc3cc(OC)ccc3OC)n2)CC1`, 25%; that for `C=CCn1c(=S)sc2c(=O)[nH]c(C)nc21`, 1%.
As for `O=C(NC1CCN(Cc2ccccc2)CC1)c1cc(Br)c(Br)[nH]1`, the percent response was 18%.
As to `CC(=O)Nc1ccc(-c2nc3ccccc3o2)cc1`, the percent response was -2%.
Next, `Cc1c(C#N)c2ncn(CC#N)c(=O)c2n1-c1ccccc1`: -7%.
For the molecule `O=C(NCC1CCCCC1)c1cc(S(=O)(=O)N2CCCCC2)ccc1N1CCOCC1`, the percent response is -16%.
In the case of `COc1cc(/C=C2\SC(=S)N(Nc3ncc(C(F)(F)F)cc3Cl)C2=O)cc(OC)c1OC`, the percent response is -10%.
For the molecule `CCO[C@H]1OC(C(=O)N2CCOCC2)=C[C@@H](c2ccc3c(c2)OCO3)[C@@H]1CCCO`, the percent response is 4%.
In the case of `COc1cccc(/C=N\NC(=O)C2=NNC(=O)C2C)c1O` (stereo not drawn), the percent response is 1%.
On to `CN(C)CCCN(C(=O)COc1ccccc1)c1nc2c(Cl)cccc2s1`, for which the percent response is 18%.
The result for `CCOC(=O)c1c(Cc2ccc(Cl)cc2)c[nH]c1C` reads 0%.
Next, `CCN(CC)CCCNC(=O)c1ccc2c(=O)n(Cc3ccc4c(c3)OCO4)c(=S)[nH]c2c1`: 7%.
Next, `COc1cc(CC(=O)N/N=C/c2ccccc2)c([N+](=O)[O-])cc1OC`: 4%; `CN(C)CCCNC(=S)N1CCN(c2nc(-c3ccccc3)cs2)CC1`: 14%.
With `O=C(O)C1CCN(c2ccc([N+](=O)[O-])cc2[N+](=O)[O-])CC1`, the percent response was 6%.
Next, `Cc1noc(C)c1S(=O)(=O)N(C)Cc1ccccc1`: 5%; `CCN(CC)CCC(c1ccc2c(c1)OCO2)c1c(OC)cc(OC)c2c(-c3ccccc3)cc(=O)oc12` (stereo not drawn): 28%.
For `CCCCNC(=O)N1CCCC(N(C)CCc2ccc(OC)c(OC)c2)C1` (stereo not drawn), the percent response is -2%.
Next, `COCC(C)NC(=O)COc1nncc2ccccc12` (stereo not drawn): -7%; `Cc1cccc(CSc2nnc(C)c(=O)n2N)c1`: -2%.
The result for `Cc1ccc(CNC(=O)Cn2c(=O)c3sccc3n(Cc3cccc([N+](=O)[O-])c3)c2=O)cc1` reads 2%; that for `CCCCOC(=O)c1ccc(N2C(=O)CC(N3CCN(C/C=C/c4ccccc4)CC3)C2=O)cc1` (stereo not drawn), 12%.
Next, `CC(C)(C)NC(=O)Cn1cnc([N+](=O)[O-])n1`: -7%; `O=C(O)CCCC(=O)Nc1ccc(Oc2cccc(C(F)(F)F)c2)nc1`: 4%.
Consider `CC1(C)Cc2cccc(OCC(=O)N3CCN(c4ccc([N+](=O)[O-])cc4)CC3)c2O1`, for which the percent response is 1%.
Turning to `O=C(CC1SCCNC1=O)Nc1ccc(Cl)c(Cl)c1` (stereo not drawn), the percent response is 4%.
As for `Cc1[nH]c2ccc(S(N)(=O)=O)cc2c1C`, the percent response is -1%.
Next, `O=C(COC(=O)CNC(=O)c1ccco1)Nc1ccc(F)cc1`: 1%; `COc1ccc(CNC(=O)C2CCN(S(C)(=O)=O)CC2)cc1`: 4%.
The result for `Cc1ccccc1CCN(CC(=O)NC1CCCCC1)C(=O)c1csnn1` reads -24%.
The result for `C=C(C)C1CC=C(C)/C(=N\NC(=O)CNc2ccccc2OC)C1` (stereo not drawn) reads 10%; that for `Cc1ccc(N(CCC(=O)O)S(=O)(=O)c2cccc(C(F)(F)F)c2)cc1`, 1%; that for `O=C(NCc1ccccc1Cl)NC(=O)c1csc([N+](=O)[O-])c1`, 1%.
Regarding `O=C(NCCCN1CCCCCC1)C1CC(=O)N(C2CCCC2)C1` (stereo not drawn), the percent response is -29%.
For `CC(C)(C)NC(=O)c1cccc(NC(=O)Cc2ccc(Br)cc2)c1`, the percent response is 1%.
`CCCn1c(=N)n(CC(=O)c2ccc(Cl)c(Cl)c2)c2ccccc21`: the percent response is 33%.
As to `COc1ccc(C(=O)NCC(=O)N/N=C/c2ccc([N+](=O)[O-])o2)cc1OC`, the percent response is -10%.
On to `C=CCn1c(P(C)(=O)O)nc2ccccc21`, for which the percent response is -4%.
For `CCc1nnc(NC(=O)c2sc3nc(C)cc(COC)c3c2N)s1`, the percent response is 7%.
`COC(=O)c1c(NC(=O)COC(=O)[C@@H](NS(=O)(=O)c2ccccc2)C(C)C)sc2c1CCC2`: the percent response is -1%.
As for `CCNC(=O)CSc1nc(-c2ccccc2)cs1`, the percent response was -1%.
Next, `CN(C)CCCN(C(=O)c1ccc(S(=O)(=O)N2CCCc3ccccc32)cc1)c1nc2ccc(F)cc2s1`: 53%; `CCc1ccc2nc(Nc3ncc(C(C)=O)c(C)n3)nc(C)c2c1`: 0%; `O=c1c(/C=N/O)coc2ccc(Cl)cc12`: -2%.
Next, `COc1cc(-c2nc(-c3ccncc3)no2)cc(OC)c1OC`: 6%.
For `O=C(NCCN1CCOCC1)[C@H](Cc1ccccc1)N1C(=O)c2ccccc2C1=O`, the percent response is 2%.
For `CCOC(=O)c1c(-c2ccccc2)csc1NC(=S)NC(=O)c1ccccc1`, the percent response was 0%.
The result for `COCCN1C=C2C(=O)C(C)(OC(=O)C3CCCC3)C(=O)C=C2C=C1c1ccsc1` (stereo not drawn) reads -2%; that for `COc1ccccc1OCCNCC(O)COc1cccc2[nH]c3ccccc3c12` (stereo not drawn), 34%; that for `O=C1NCC(=O)N(Cc2ccccc2)/C1=C/c1ccccc1`, -16%.
The result for `c1ccc(Nc2nc(N3CCOCC3)c3ccccc3n2)cc1` reads 21%.
The result for `C#CCOCCOCCOCCNc1nc(N2CCN(C(=O)C([C@@H](C)CC)n3cc(C(N)COC(=O)C(F)(F)F)nn3)CC2)nc(N2CCN(C(=O)[C@H](CCCCN)n3cc(C(N)CC(C)C)nn3)CC2)n1` (stereo partly drawn) reads 52%; that for `Cc1cn(COC/C=C/c2ccccc2)c(=O)[nH]c1=O`, 2%.
